The source of these data is the supplement of paper PMC3342239.

This assay has as its system Saccharomyces cerevisiae. Put plainly: fraction of cells in G1 phase (DNA content, flow cytometry); higher = more cells with unreplicated DNA (G1 delay). Particulars: temperature: 30 C; YPD; JTY2953 pdr5 snq2 (sensitized); drug added to: cultures diluted from stationary phase; 6-7 h. Summed up: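 For the G1 fraction, the Dean-Jett-Fox G1 peak area was divided by the sum of the G1 and G2/M areas. S. cerevisiae in YPD at 30°C received library drugs and was fixed 6–7 h later for sensitized JTY2953 (diluted 1∶200 from overnight, final 20 µg/ml), 6 h later for dividing JTY2953, or 4.33 h later for BY4741. Fixed cells were stained with SYTOX Green and 10,000 events recorded by flow cytometry.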
In general terms: Flow cytometry measures light scatter and fluorescence of single cells or particles in a stream.
In the case of `CCCCc1nc(Cl)c(CO)n1Cc1ccc(-c2ccccc2-c2nnn[nH]2)cc1` [Losartan potassium] (43.3825 µM), the “fraction of cells in G1 phase” value came to 0.487.

In the case of `COc1cc2ncnc(Nc3ccc(F)c(Cl)c3)c2cc1OCCCN1CCOCC1` [Gefitinib] (44.7514 µM), the “fraction of cells in G1 phase” value was determined as 0.535.

Take `CCC[C@@H]1C[C@@H](C(=O)N[C@@H]([C@H]2O[C@H](SC)[C@H](O)[C@@H](O)[C@H]2O)[C@@H](C)O)N(C)C1` [Lincomycin] (49.195 µM): the “fraction of cells in G1 phase” value stood at 0.539.

Turning to `Nc1ncnc2c1ncn2[C@@H]1O[C@H](CO)[C@@H](O)[C@@H]1O` [Vidarabine] (74.8374 µM), the “fraction of cells in G1 phase” value is 0.481.

In the case of `CCCCN1C[C@H](O)[C@@H](O)[C@H](O)[C@H]1CO` [Miglustat] (91.2063 µM), the “fraction of cells in G1 phase” value worked out at 0.456.

On to `O=c1[nH]c(=O)n(C2CCCO2)cc1F` (stereo unspecified) [Ftorafur] (99.9146 µM), for which the “fraction of cells in G1 phase” value amounted to 0.512.

As to `COC(=O)N/N=C/c1c[n+]([O-])c2ccccc2[n+]1[O-]` [Carbadox] (76.2699 µM), the “fraction of cells in G1 phase” value was 0.414.

With `CC(C)C[C@H](NC(=O)[C@H](Cc1ccccc1)NC(=O)c1cnccn1)B(O)O` [Bortezomib] (52.0499 µM), the “fraction of cells in G1 phase” value turned out to be 0.4.

Regarding `O=C(O)COCCN1CCN(C(c2ccccc2)c2ccc(Cl)cc2)CC1` (stereo unspecified) [Cetirizine 2HCl] (43.3088 µM), the “fraction of cells in G1 phase” value came to 0.492.

Regarding `CN(CCOc1ccc(NS(C)(=O)=O)cc1)CCc1ccc(NS(C)(=O)=O)cc1` [Dofetilide] (45.2927 µM), the “fraction of cells in G1 phase” value came to 0.551.

Consider `CCOC(=O)[C@H](CCc1ccccc1)N[C@@H](C)C(=O)N1CCC[C@H]1C(=O)O` [Enalapril] (53.127 µM), for which the “fraction of cells in G1 phase” value came to 0.511.
